Here are results for 34 compounds from ChEMBL document CHEMBL1961873, “Compounds: GSK PKIS; Assays: Nanosyn kinase panel” (2012).

Chain of Serine/threonine-protein kinase PLK1 (Homo sapiens) (P53350 whole entry): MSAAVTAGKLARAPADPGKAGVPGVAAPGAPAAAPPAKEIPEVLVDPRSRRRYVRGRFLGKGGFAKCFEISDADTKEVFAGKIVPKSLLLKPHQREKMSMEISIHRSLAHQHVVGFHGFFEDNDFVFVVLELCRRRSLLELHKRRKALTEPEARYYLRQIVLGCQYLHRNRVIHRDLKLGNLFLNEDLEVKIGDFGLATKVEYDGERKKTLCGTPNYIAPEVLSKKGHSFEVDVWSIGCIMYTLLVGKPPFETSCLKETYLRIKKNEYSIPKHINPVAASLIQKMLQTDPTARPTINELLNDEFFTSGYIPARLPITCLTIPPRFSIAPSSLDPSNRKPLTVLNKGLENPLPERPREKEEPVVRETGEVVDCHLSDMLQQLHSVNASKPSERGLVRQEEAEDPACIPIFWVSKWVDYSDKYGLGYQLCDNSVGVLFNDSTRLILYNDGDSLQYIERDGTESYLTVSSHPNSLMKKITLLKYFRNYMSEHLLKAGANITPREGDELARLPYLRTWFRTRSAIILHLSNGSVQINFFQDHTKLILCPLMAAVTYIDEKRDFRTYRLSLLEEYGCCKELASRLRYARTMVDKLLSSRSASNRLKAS

One assay addresses T1, Serine/threonine-protein kinase Nek9 (Homo sapiens) (UniProt Q8TD19).
T1 sequence (whole entry): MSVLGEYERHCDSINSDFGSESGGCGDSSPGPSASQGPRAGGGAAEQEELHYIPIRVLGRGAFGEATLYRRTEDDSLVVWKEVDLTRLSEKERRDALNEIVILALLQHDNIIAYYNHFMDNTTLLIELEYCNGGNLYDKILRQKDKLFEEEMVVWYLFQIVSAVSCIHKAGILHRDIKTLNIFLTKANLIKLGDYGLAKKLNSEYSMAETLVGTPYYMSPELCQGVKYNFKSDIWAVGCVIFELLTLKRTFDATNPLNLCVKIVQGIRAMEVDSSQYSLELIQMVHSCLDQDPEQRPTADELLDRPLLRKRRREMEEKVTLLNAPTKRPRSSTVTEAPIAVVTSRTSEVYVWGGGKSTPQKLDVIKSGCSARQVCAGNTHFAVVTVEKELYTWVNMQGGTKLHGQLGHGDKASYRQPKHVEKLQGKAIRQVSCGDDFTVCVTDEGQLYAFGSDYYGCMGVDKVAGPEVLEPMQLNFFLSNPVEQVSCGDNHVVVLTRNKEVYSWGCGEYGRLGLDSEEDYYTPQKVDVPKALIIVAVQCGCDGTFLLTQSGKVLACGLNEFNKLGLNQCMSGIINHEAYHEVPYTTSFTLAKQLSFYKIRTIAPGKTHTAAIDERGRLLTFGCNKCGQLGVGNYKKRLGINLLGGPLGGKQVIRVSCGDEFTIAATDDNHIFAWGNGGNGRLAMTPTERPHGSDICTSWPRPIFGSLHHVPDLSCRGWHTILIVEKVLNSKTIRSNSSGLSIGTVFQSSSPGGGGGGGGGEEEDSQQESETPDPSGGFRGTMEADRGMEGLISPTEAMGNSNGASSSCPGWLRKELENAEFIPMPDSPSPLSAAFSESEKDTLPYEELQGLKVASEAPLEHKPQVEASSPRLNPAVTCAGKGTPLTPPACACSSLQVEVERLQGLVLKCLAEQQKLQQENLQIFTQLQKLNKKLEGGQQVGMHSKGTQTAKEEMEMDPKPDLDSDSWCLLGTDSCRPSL
To be noted: at 1 µM.
As for `Fc1ccc(-c2c(-c3ccncc3)nc3n2CCS3)cc1`, the inhibition is 4.81%.
Regarding `C/C(Nc1ccc(S(N)(=O)=O)cc1)=C1/C(=O)Nc2ccccc21`, the inhibition is 1.67%.
With `C[C@@H](Oc1cc(-n2cnc3ccc(OC4CCN(C)CC4)cc32)sc1C(N)=O)c1ccccc1Cl`, the inhibition came out at 97.2%.
Take `CCS(=O)(=O)c1ccc(OC)c(Nc2ncc(-c3ccccc3Cl)o2)c1`: the inhibition was 6.89%.
On to `COc1cc(N2CCN(C(C)C)CC2)ccc1Nc1nc(Nc2ccc(F)cc2C(=O)NC[C@@H](O)CO)c2cc[nH]c2n1`, for which the inhibition was determined as 15.3%.
For `Cc1nnc(-c2ccc(C)c(-c3ccc(C(=O)NCc4ccc(Cl)cc4)cc3)c2)o1`, the inhibition was 11.6%.
For `COc1ccc2ncn(-c3cc(O[C@H](C)c4ccccc4Cl)c(C(N)=O)s3)c2c1`, the inhibition was 83.7%.
On the same count and under the same terms, as for `COc1cc(Nc2ncc3c(C)nc(-c4cccc(Oc5ccccc5)c4)n3n2)cc(OC)c1OC`, the figure is 81.4%; as for `CN(C)CCCNc1nccc(-c2c(-c3ccc(F)cc3)nn3cc(C(F)(F)F)ccc23)n1`, 0.61%.
Still for that read-out and setting: as for `CS(=O)(=O)CCNCc1ccc(-c2ccc3ncnc(Nc4ccc(OCc5ccccc5)c(Br)c4)c3c2)o1`, the figure is 5.79%; as for `COc1cc2ncn(-c3cc(OCCc4ccccc4)c(C(N)=O)s3)c2cc1OC`, 6.63%; as for `O=C(NCC1CC1)c1ccc(-c2cccc(C(=O)NC3CC3)c2)cc1`, -2.12%.
Regarding `CN1CCN(CCCNc2nc3ccc(Oc4ccc(NC(=O)Nc5cc(C(F)(F)F)ccc5F)cc4)cc3[nH]2)CC1`, the inhibition is -1.83%.
With `CN(C)c1ccc2c(c1)/C(=C/Nc1ccc(S(N)(=O)=O)cc1)C(=O)N2`, the inhibition is 4.93%.
Take `Clc1ccc(CNc2nccc(-c3cnn4ncccc34)n2)cc1`: the inhibition is -2.99%.
Consider `COc1cccc(-n2cnc3c(N/N=C/c4ccncc4)ncnc32)c1`, for which the inhibition came out at 5.21%.
For the compound `COc1ccc2cc(-c3c(-c4ccncc4)nc(-c4ccc([S+](C)[O-])cc4C)n3C)ccc2c1` (stereo not given), the inhibition was -2.02%.
Turning to `COc1cc2ncn(-c3cc(OCc4cccs4)c(C(N)=O)s3)c2cc1OC`, the inhibition was 28.4%.
The same measure, in the same setting: then `CNC(=O)c1cncc(/C=C/c2c(C)cccc2C)c1`, with 2.51%.
On the same count and under the same terms, then `COc1cc(C)c(N(C)C(=O)CN(C)C)cc1Nc1nc(Nc2cccc(F)c2C(N)=O)c2cc[nH]c2n1`, with 3.64%; and `C#Cc1cccc(Nc2ncnc3ccc(OCCCCNCCS(C)(=O)=O)cc23)c1`, with 10.2%; and `COC(=O)Nc1nc2ccc(Sc3ccc(NC(=O)Nc4cc(C(F)(F)F)ccc4F)cc3)cc2[nH]1`, with -0.45%.
Consider `CCc1nccc2c1nc(-c1nonc1N)n2CC`, for which the inhibition turned out to be 2.52%.
`COc1cc(Nc2ncc3c(C)nc(-c4cccc(C(F)(F)F)c4)n3n2)cc(OC)c1OC`: the inhibition turned out to be 86.1%.
As for `O=C1Nc2ccc(I)cc2C1=Cc1cc(Br)c(O)c(Br)c1`, the inhibition turned out to be 7.24%.
With `COc1cc2ncn(-c3cc(OCc4ccccc4C(F)(F)F)c(C(C)=O)s3)c2cc1OC`, the inhibition was determined as 5.55%.
`O=C(Nc1ccc(Oc2ccc3[nH]c(NC(=O)c4ccccc4)nc3c2)cc1)Nc1cc(C(F)(F)F)ccc1F`: the inhibition came out at 10.3%.
On the same count and under the same terms, then `c1ccc(Oc2ccc(Nc3ncc(-c4ccccc4)o3)cc2)cc1`, with 2.53%.
For `Fc1ccc(-c2ncn(CCCN3CCOCC3)c2-c2ccncc2)cc1`, the inhibition came to 3.15%.
Same read-out and setting: then `CCS(=O)(=O)c1ccc(OC)c(Nc2ncc(-c3cccc(-c4ccccc4F)c3)o2)c1`, with -0.99%; and `Fc1ccc(-c2nc3n(c2-c2ccncc2)CCS3)cc1`, with 6.52%.
Same read-out and setting: then `C[C@@H](Oc1cc(-n2cnc3ccc(OCC4CCN(C)CC4)cc32)sc1C(N)=O)c1ccccc1Cl`, with 89.7%; and `FC(F)(F)c1cccc(Nc2nccc(-c3cnn4nc(-c5ccccc5)ccc34)n2)c1`, with 8.66%.

Another assay addresses Serine/threonine-protein kinase PLK1 (Homo sapiens) (UniProt P53350). The note with it: at 0.1 µM.
For `Fc1ccc(-c2c(-c3ccncc3)nc3n2CCS3)cc1`, the inhibition came to 2.99%.
Still for that read-out and setting: as for `C/C(Nc1ccc(S(N)(=O)=O)cc1)=C1/C(=O)Nc2ccccc21`, the figure is -0.74%; as for `CCS(=O)(=O)c1ccc(OC)c(Nc2ncc(-c3ccccc3Cl)o2)c1`, 0.86%; as for `COc1cc(N2CCN(C(C)C)CC2)ccc1Nc1nc(Nc2ccc(F)cc2C(=O)NC[C@@H](O)CO)c2cc[nH]c2n1`, 9.77%.
`Cc1nnc(-c2ccc(C)c(-c3ccc(C(=O)NCc4ccc(Cl)cc4)cc3)c2)o1`: the inhibition is 3.2%.
Turning to `CN(C)CCCNc1nccc(-c2c(-c3ccc(F)cc3)nn3cc(C(F)(F)F)ccc23)n1`, the inhibition was determined as 2.56%.
Take `CS(=O)(=O)CCNCc1ccc(-c2ccc3ncnc(Nc4ccc(OCc5ccccc5)c(Br)c4)c3c2)o1`: the inhibition was determined as 3.69%.
Take `O=C(NCC1CC1)c1ccc(-c2cccc(C(=O)NC3CC3)c2)cc1`: the inhibition came out at 1.33%.
Take `CN1CCN(CCCNc2nc3ccc(Oc4ccc(NC(=O)Nc5cc(C(F)(F)F)ccc5F)cc4)cc3[nH]2)CC1`: the inhibition turned out to be 1.78%.
Take `CN(C)c1ccc2c(c1)/C(=C/Nc1ccc(S(N)(=O)=O)cc1)C(=O)N2`: the inhibition came to 2.05%.
The same measure, in the same setting: then `Clc1ccc(CNc2nccc(-c3cnn4ncccc34)n2)cc1`, with 2.4%.
On the same count and under the same terms, as for `COc1cccc(-n2cnc3c(N/N=C/c4ccncc4)ncnc32)c1`, the figure is -1.9%; as for `COc1ccc2cc(-c3c(-c4ccncc4)nc(-c4ccc([S+](C)[O-])cc4C)n3C)ccc2c1` (stereo not given), -0.27%; as for `c1ccc(-c2n[nH]cc2-c2ccnc(-c3ccc(OCCN4CCOCC4)cc3)c2)nc1`, -1.38%.
As to `CNC(=O)c1cncc(/C=C/c2c(C)cccc2C)c1`, the inhibition was determined as 1.18%.
In the case of `COc1cc(C)c(N(C)C(=O)CN(C)C)cc1Nc1nc(Nc2cccc(F)c2C(N)=O)c2cc[nH]c2n1`, the inhibition was 2.25%.
For `C#Cc1cccc(Nc2ncnc3ccc(OCCCCNCCS(C)(=O)=O)cc23)c1`, the inhibition turned out to be 2.94%.
Consider `COC(=O)Nc1nc2ccc(Sc3ccc(NC(=O)Nc4cc(C(F)(F)F)ccc4F)cc3)cc2[nH]1`, for which the inhibition is -0.3%.
As for `CCc1nccc2c1nc(-c1nonc1N)n2CC`, the inhibition came to 0.58%.
With `O=C1Nc2ccc(I)cc2C1=Cc1cc(Br)c(O)c(Br)c1`, the inhibition was 5.57%.
Still for that read-out and setting: then `COc1cc2ncn(-c3cc(OCc4ccccc4C(F)(F)F)c(C(C)=O)s3)c2cc1OC`, with 20.5%; and `O=C(Nc1ccc(Oc2ccc3[nH]c(NC(=O)c4ccccc4)nc3c2)cc1)Nc1cc(C(F)(F)F)ccc1F`, with 2.66%.
Turning to `c1ccc(Oc2ccc(Nc3ncc(-c4ccccc4)o3)cc2)cc1`, the inhibition came out at 1.36%.
With `Fc1ccc(-c2ncn(CCCN3CCOCC3)c2-c2ccncc2)cc1`, the inhibition is -0.58%.
Same read-out and setting: as for `CCS(=O)(=O)c1ccc(OC)c(Nc2ncc(-c3cccc(-c4ccccc4F)c3)o2)c1`, the figure is 20.4%; as for `Fc1ccc(-c2nc3n(c2-c2ccncc2)CCS3)cc1`, 3.85%.
Regarding `FC(F)(F)c1cccc(Nc2nccc(-c3cnn4nc(-c5ccccc5)ccc34)n2)c1`, the inhibition is 2.06%.

For orientation: inhibition means the drop in the measured response relative to a control, in per cent.
